This is part of a sample that, as a whole, favours compounds with a hit. Of some 83,000 tested, about 20% had one in any assay.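 Percent growth is the endpoint: 0 to 100 indicates growth inhibition (40 means 60% inhibition), 0 means no net growth, and negative values indicate cell death.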 Values without a mark were called inactive. Activity calls are given as the source filed them. How the source made its calls: active means growth percent below 10; inactive means the rest.
How the values were obtained:
Assay in all cases: NCI-60 one-dose screen, 48 h (100 = growth as untreated, 0 = no growth, -100 = all killed)
Settings in all cases: 10 µM unless noted
SR leukemia = tested on: SR leukemia
RPMI-8226 leukemia = tested on: RPMI-8226 leukemia
OVCAR-8 ovarian = tested on: OVCAR-8 ovarian
OVCAR-5 ovarian = tested on: OVCAR-5 ovarian
OVCAR-4 ovarian = tested on: OVCAR-4 ovarian
SK-OV-3 ovarian = tested on: SK-OV-3 ovarian
OVCAR-3 ovarian = tested on: OVCAR-3 ovarian
HS 578T breast = tested on: HS 578T breast
NCI/ADR-RES ovarian = tested on: NCI/ADR-RES ovarian
T-47D breast = tested on: T-47D breast
BT-549 breast = tested on: BT-549 breast
MDA-MB-435 melanoma = tested on: MDA-MB-435 melanoma
SW-620 colon = tested on: SW-620 colon
MCF7 breast = tested on: MCF7 breast
HCT-116 colon = tested on: HCT-116 colon
HCC-2998 colon = tested on: HCC-2998 colon
KM12 colon = tested on: KM12 colon
IGROV1 ovarian = tested on: IGROV1 ovarian

| Compound | growth (SR leukemia) | growth (RPMI-8226 leukemia) | growth (OVCAR-8 ovarian) | growth (OVCAR-5 ovarian) | growth (OVCAR-4 ovarian) | growth (SK-OV-3 ovarian) | growth (OVCAR-3 ovarian) | growth (HS 578T breast) | growth (NCI/ADR-RES ovarian) | growth (T-47D breast) | growth (BT-549 breast) | growth (MDA-MB-435 melanoma) | growth (SW-620 colon) | growth (MCF7 breast) | growth (HCT-116 colon) | growth (HCC-2998 colon) | growth (KM12 colon) | growth (IGROV1 ovarian) |
| --- | --- | --- | --- | --- | --- | --- | --- | --- | --- | --- | --- | --- | --- | --- | --- | --- | --- | --- |
| CCOC(=O)C1=C(C(F)(F)F)NC(=O)NC1CN1C(=O)c2ccccc2C1=O (stereo unspecified) | 5.85% (active) | 82.6% | 114% | 94.2% | 110% | 121% | 129% | 111% | 107% | 111% | 108% | 108% | 105% | 108% | 112% | 101% | 115% |  |
| COc1cc2ncnc(-n3ncc4cc(NC(=O)Nc5ccc(Cl)c(C)c5)ccc43)c2cc1OC | 71.5% | 96.8% | 110% | 109% | 98.3% | 119% | 107% | 75.9% | 98.7% | 72% | 89.7% | 93.8% | 120% | 72.7% | 81.5% | 100% | 25.8% |  |
| COc1cc(/C(=C2/O[C@@H]([C@H]3COC(C)(C)O3)[C@H]3OC(C)(C)O[C@@H]23)c2ccc3c(c2)OCO3)cc(OC)c1OC | 80.9% | 73.7% | 4.49% (active) | 59.2% | 58.1% | 63.1% | 74.8% |  | 44.4% | 55.9% | 79.5% | 73.3% |  | 44.5% | 9.6% (active) |  | 63.6% |  |
| C[C@]12C=CC(=O)C=C1[C@@H](F)C[C@@H]1[C@@H]2[C@@H](O)C[C@@]2(C)[C@H]1CC[C@]2(O)C(=O)CO | 106% | 72.7% | 83.9% | 77.2% | 106% | 71.3% | 96.3% |  | 91.5% |  | 78.5% | 103% |  | 87.4% | 105% | 105% | 100% |  |
| CCC(C)[C@H](NC(=O)Nc1cc(C(F)(F)F)cc(C(F)(F)F)c1)C(=O)N[C@@H](Cc1cn(C)cn1)C(=O)OC (stereo partly specified) | -37.8% [100 µM] (active) | -65.7% [100 µM] (active) | -78.3% [100 µM] (active) | -93.7% [100 µM] (active) | -96.7% [100 µM] (active) | -100% [100 µM] (active) | -97.6% [100 µM] (active) | -18.6% [100 µM] (active) | -49.2% [100 µM] (active) | -63.1% [100 µM] (active) | -94.5% [100 µM] (active) | -91.6% [100 µM] (active) | -58.3% [100 µM] (active) | -60.1% [100 µM] (active) | -93.1% [100 µM] (active) | -89.9% [100 µM] (active) |  |  |
| N#CC1=C(N2CCOCC2)NC2c3ccccc3Sc3ccccc3N2C1=N (stereo unspecified) | 119% | 106% | 98.7% | 109% | 109% | 81.7% | 103% |  | 89.9% | 85.8% | 97.2% | 107% |  | 98.4% | 97.2% | 104% | 110% |  |
| O=C(N/N=C/c1coc2ccccc2c1=O)c1cc2oc(-c3ccccc3)cc2[nH]1 | 87.7% | 67% | 110% | 106% | 98.7% | 102% | 99.8% | 107% | 118% | 84.7% | 77.2% | 100% | 102% | 97.2% | 96.5% | 98.8% | 101% |  |
| COc1ccccc1Cn1cc2c(c1)-c1oncc1CC2 | 16% | 32.5% | 36.2% | 35.2% | 49.2% | -18.2% (active) | -29.3% (active) | 8.86% (active) | -2.96% (active) | 52% | 67.4% |  | 27% | 13.4% | 9.05% (active) | -43.1% (active) | 6.78% (active) |  |
| C/C(CCC(=O)O)=N/Nc1ccc([N+](=O)[O-])cc1 | 40.6% | 51.9% | 70.4% | 68.1% | 66.3% |  | 89.9% | 92.9% | 49.6% |  | 89.1% | 38.6% | 72.6% | 65.2% | 56.8% | 59.9% |  | 103% |
| COC(=O)c1ccc(C(=Nc2ccc(N(C)C(=O)CN3CCN(C)CC3)cc2)c2c(O)[nH]c3ccc(C(=O)OC)cc23)cc1 | 2.08% (active) | 15.1% | 30.7% | 69.7% | 38.3% | 0.753% (active) | 28.3% | 8.61% (active) | 107% |  | 45.8% | 43.6% | 18.9% | 23.5% | 10.9% | 54.5% | 15.3% |  |
| C#CCCCCCCC[C@@H]1OC(=O)[C@H]([C@@H](C)CC)NC(=O)[C@@H]([C@@H](C)CC)NC(=O)CC(=O)[C@@H]1C | 91.2% | 93.8% | 99.8% | 88% | 99.3% | 102% | 103% | 84.6% | 99.2% |  | 104% | 107% | 101% | 99% | 94.8% | 109% | 105% |  |
| CCOC(=O)C1=C(C(F)(F)F)NC(=S)NC1CN1C(=O)c2ccccc2C1=O (stereo unspecified) | -89% (active) | 68.5% | 116% | 95.7% | 117% | 117% | 108% | 109% | 112% | 107% | 118% | 118% | 93.1% | 88.4% | 103% | 63.3% |  |  |
| Cc1[nH]n(C(=S)Nc2nc3cc(Cl)c(F)cc3s2)c(=O)c1N=Nc1ccc(F)c(Cl)c1 | -45.2% (active) | 70.9% | 103% | 103% | 91.5% | 97.8% | 98.2% | 85% | 103% | 79.6% |  | 124% | 102% | 80.8% |  | 114% | 110% |  |
| CCCCCCCCCCCCCCCCC(=O)O.CCCCCCCCCCCCCCCCCC(=O)O.CCCCCCCCCCCCCCCCCC(=O)O.CCCCCCCCCCCCCCCCCC(=O)O.CCCCCCCCCCCCCCCCCC(=O)O.CO[CH-]OC12COC1CC(O)C1(C)C(O)C(OC(C)O)C3=C(C)C(OC(=O)C(O)C([NH-])c4ccccc4)CC(O)(C(OC(=O)c4ccccc4)C21)C3(C)C.[Cu+].[Zn].[Zn].[Zn].[Zn].[Zn] (stereo unspecified) | 37.4% | 22.4% | 45.4% | 24.9% | 40.1% | 39.4% |  | 10.5% | 42.4% | 45.9% |  | 10.9% | 44.7% | 22.1% | 13.3% | 21.6% | 19.9% |  |
| Cc1nc(N)sc1C(=O)NCCO | 161% | 115% | 102% | 107% | 113% | 113% | 102% | 109% | 122% | 106% |  | 128% | 109% | 98.2% | 99.6% | 168% | 102% |  |
| CC(O)c1cc[cH-]c1.[Fe+2].c1cc[cH-]c1 (stereo unspecified) | 90.2% | 102% | 100% | 100% | 114% | 99.6% | 108% | 104% | 102% |  | 95.5% | 104% | 103% | 103% | 94.1% | 109% | 103% |  |
| CC(=O)N1CCN(CCNC(=O)n2cc(-c3ccncc3)c(-c3cc(O)cc(Cl)c3)n2)CC1 | 16.7% | 44.9% | 66% | 110% | 116% | 101% | 102% | 91.9% | 101% | 100% |  | 49.3% | 76.8% | 93.4% | 43.6% | 122% | 91.3% |  |
| CCCCn1c(Cc2ccc(OC)cc2)nc2cc(OC)c(OC)cc2c1=O | 2.75% (active) | 26.1% | 78.2% | 104% | 73.6% | 99.4% | 86.3% |  | 72.5% | 57% |  | 83.7% | 92.5% | 81.3% |  | 98.1% | 93.6% |  |

Source: PubChem BioAssay (NCI)
